ChEMBL document CHEMBL5308541, “MAIP: An Open-Source Tool to Enrich High-Throughput Screening Output and Identify Novel, Druglike Molecules with Antimalarial Activity” (ACS Med Chem Lett, 2023)
In all, about 150,000 compounds went through this assay and about 540 (0.36%) showed an effect of 50% or more. The full list was thinned out, with strong results kept by preference.

Each compound was assayed on Plasmodium falciparum (assay: Primary screen in NF54 nanoGlo assay, in single point, at 2uM, 72h; a lower Z score goes with more inhibition). Details: timepoint 72 hour.
Assay type: functional, Erythrocyte
With `Cc1cccc2c(-c3ccc(N4CCN(C)CC4)nn3)c[nH]c12` the “% Inhibition” value was -16% and the Z score was 2.75. In the case of `CNC(=O)CN1CCC(Nc2ncnc3ccc(C(C)C)cc23)CC1`, the “% Inhibition” value is reported as 2% and the Z score is reported as -0.48. With `COc1ccc2[nH]cc(C3=CCN(c4ccc5nnc(-c6ccccc6F)n5n4)CC3)c2c1` the “% Inhibition” value was 51% and the Z score was -8.85. `Fc1ccccc1-c1nnc2ccc(NCc3ccccc3OC3CCCC3)nn12` was tested, and the “% Inhibition” value was -5% and the Z score was 0.8. In the case of `CN1CCC(N2CCC(NCc3cccc4nsnc34)CC2)CC1`, the “% Inhibition” value is reported as 14% and the Z score is reported as -2.08. For `FC(F)(F)Oc1cccc(CNC2CCN(C3CC3)CC2)c1`, the “% Inhibition” value was -13% and the Z score was 2.24. For `Cc1cccc([C@@H](C)CNC2CCN(CCN3CCOCC3)CC2)c1`, the “% Inhibition” value was -4% and the Z score was 0.67. In the case of `CCCc1cccc(CNC2CCN(C3CCN(C)CC3)CC2)c1`, the “% Inhibition” value is reported as 76% and the Z score is reported as -16.27. In the case of `C[C@@H](CNC1CCN(C2CCN(C)CC2)CC1)c1cccc(Cl)c1`, the “% Inhibition” value is reported as 97% and the Z score is reported as -17.23. For `Cn1cc(-c2cncc(C(=O)NC3CCN(c4cccc(F)c4)CC3)c2)cn1`, the “% Inhibition” value was 50% and the Z score was -10.8. For `Cc1cc(N2CC3COCCC3(C(=O)O)C2)nc2ccc(F)cc12` (stereo not drawn), the “% Inhibition” value was 76% and the Z score was -13.26. For `O=C(c1cccc(OCCc2ccccc2)c1)N1CC2COCCC2(C(=O)O)C1` (stereo not drawn), the “% Inhibition” value was -3% and the Z score was 0.52. For `Cc1sc2nc(-c3ccccn3)nc(NCCc3nccn3C)c2c1-c1ccccc1`, the “% Inhibition” value was 71% and the Z score was -14.01. For `CCN1CCN(CC2CN(C/C=C/c3ccc(OC)cc3)CC2CO)CC1` (stereo not drawn), the “% Inhibition” value was -3% and the Z score was 0.7. For `O=C1CN(C2CCN(CC3CCCCC3)CC2)[C@]2(CCOC2)CN1Cc1ccccc1`, the “% Inhibition” value was -8% and the Z score was 1.39. In the case of `Brc1ccc2[nH]c3c(c2c1)CCCC3NC1CCc2[nH]cnc2C1` (stereo not drawn), the “% Inhibition” value is reported as 98% and the Z score is reported as -19.51. For `CN(C)C1(CNc2nc(C(F)(F)F)nc3cc(F)ccc23)CCCCCC1`, the “% Inhibition” value was 61% and the Z score was -9.21. With `CN(C)C1(CNc2nc(C(F)(F)F)nc3cc4c(cc23)OCO4)CCCCCC1` the “% Inhibition” value was 54% and the Z score was -8.21. In the case of `CN(C)c1nc(N2CCC(N3CCN(CCO)CC3)CC2)ncc1F`, the “% Inhibition” value is reported as -1% and the Z score is reported as 0.13. In the case of `Cc1ccccc1CN1CCC(CNc2c3c(nc4ccccc24)CCC3)CC1`, the “% Inhibition” value is reported as 94% and the Z score is reported as -16.23. In the case of `C[C@@H](c1cccc(-c2nccc3ncccc23)c1)N1CCCC1`, the “% Inhibition” value is reported as -7% and the Z score is reported as 1.08. For `Cc1cc(N2CCC(NCCCN3CCCc4ccccc43)CC2)nc(N)n1`, the “% Inhibition” value was 53% and the Z score was -8.02. With `Cc1ccc2nc(CCCNC3CCN(c4cc(C)nc(N)n4)CC3)oc2c1` the “% Inhibition” value was 40% and the Z score was -6.03. `Cc1cc(N2CCC(NCCc3cnn(-c4ccccc4)c3)CC2)nc(N)n1` was tested, and the “% Inhibition” value was -2% and the Z score was 0.43.
